Shown are actives, neighbours in structure and some others; about 1.3% of the full set was active somewhere.
HIF activator – HIF pathway transcriptional activation; U2OS HRE-luciferase reporter, luminescence; normalized: DMSO 0%, desferrioxamine 100%; 0.32% of 300,000 active; activation, % at 7.5 µM (by protocol); AID 1910;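 active means mean activation of at least 10% of the iron chelator positive control signal, with at least half of replicates also reaching 10%; inconclusive means mean and replicate majority disagree about reaching 10%; inactive means mean and most replicates under 10%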
PGC1a acetyl inh – lowers PGC1a acetylation signal in U2OS cells; AlphaScreen anti-acetyl-lysine; with virally co-expressed GCN5 acetyltransferase; 0.17% of 350,000 active; inhibition, % at 15.6 µM;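 active means every replicate shows inhibition of at least 40%; inconclusive means mean inhibition at least 40% but some replicate below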;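 further: 0% = neutral control wells and 100% = positive control wells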
AI-2 QS modul – modulators of Vibrio harveyi AI-2 quorum sensing system. Vibrio harveyi JMH597 AI-2 luminescence/OD600 ratio, 9 h; hits give low values; strain lacks LuxN and CqsS sensors; 0 = neutral-control median. activity change, % at 7.5 µM. 0.4% of 300,000 active; in the data active means activity change below about -75%, passing the limit was not always enough; inconclusive means no clear call, values can overlap the other calls;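 further: luminescence divided by OD600 gain over 9 h not by final OD600 alone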
C2C12 statin – protects C2C12 myotubes from simvastatin toxicity; AID 602340; rescue of ATP level, % at 7.49 µM; ATP luminescence, 48 h; scaled: DMSO 0, geranylgeraniol control 100; 0.78% of 330,000 active;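 active means mean ATP rescue above about 67%, or every replicate alone reaching that limit, limit read from the data, passing the limit was not always enough; inconclusive means no clear call, values can overlap the other calls; inactive means mean under the limit and some replicate under it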;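 further: myotubes were challenged with 10 µM simvastatin during compound exposure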
Rce1 inhib – blocks yeast Ras-converting enzyme; Q03530; yeast membranes, quenched prenylated peptide cleavage fluorescence; calls only; 0.27% of 290,000 active; AID 2563;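 active means fall in fluorescence gain of 50% or more versus controls, with final raw signal at or below 3038400; inconclusive means same 50% fall but final raw signal above 3038400; inactive means fall in fluorescence gain under 50%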;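 further: plate controls were neutral control wells for no effect and wells lacking membranes for full effect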
Target sequence (Q03530 whole entry, looked up): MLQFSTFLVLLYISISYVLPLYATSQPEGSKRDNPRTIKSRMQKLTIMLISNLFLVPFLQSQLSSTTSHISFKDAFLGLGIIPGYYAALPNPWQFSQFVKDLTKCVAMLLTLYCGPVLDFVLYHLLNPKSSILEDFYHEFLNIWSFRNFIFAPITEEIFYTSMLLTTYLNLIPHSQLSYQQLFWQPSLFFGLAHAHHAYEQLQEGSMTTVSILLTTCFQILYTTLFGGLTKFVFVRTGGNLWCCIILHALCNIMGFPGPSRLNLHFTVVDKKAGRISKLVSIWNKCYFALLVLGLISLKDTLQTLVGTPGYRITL
JMH597 growth rt – retest: inhibitors of Vibrio harveyi JMH597 growth; shares compounds with AI-2 QS modul; OD600 absorbance, 9 h; lacks LuxN and CqsS sensors; growth inhibition, % at 7.5 µM; 1% of 750 active;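 active means every replicate shows growth inhibition above 50%; inconclusive means at least half, but not all, replicates pass that cutoff; inactive means fewer than half of replicates pass it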
BB721 lum counter – retest counter-screen: lowers luminescence of constitutive-QS Vibrio harveyi BB721 | 9 h | inhibition, % at 7.5 µM | 95% of 750 active | shares compounds with AI-2 QS modul;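 active means inhibition above about 80% in every replicate, not just on average, limit read from the data; inconclusive means at least half of replicates past the limit, but not all; inactive means fewer than half of replicates past the limit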
BB721 growth – retest: blocks Vibrio harveyi BB721 growth; shares compounds with AI-2 QS modul; growth inhibition, % at 7.5 µM; 3% of 750 active; OD600 absorbance, 9 h;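 active means every replicate shows growth inhibition above 50%; inconclusive means at least half but not all replicates above 50% inhibition; inactive means under half of replicates above 50% inhibition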
JMH597 AI-2 mod – Vibrio harveyi AI-2 signaling luminescence modulation – JMH597 strain, confirmation. shares compounds with AI-2 QS modul. Vibrio harveyi JMH597 AI-2 quorum sensing luminescence, 9 h; luxN and CqsS knockout, AI-2 only. inhibition, % at 7.5 µM. 97% of 750 active;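 active means every replicate shows more than 75% inhibition of signal versus neutral control wells; inconclusive means half to three quarters of replicates exceed 75% inhibition; inactive means fewer than half of replicates exceed 75% inhibition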
Numbers without * were called inactive; i = inactive; u = inconclusive; x = no result given.

SMILES	HIF activator	PGC1a acetyl inh	AI-2 QS modul	C2C12 statin	Rce1 inhib	JMH597 growth rt	BB721 lum counter	BB721 growth	JMH597 AI-2 mod
S=C(c1ccccc1)N1CCN(c2ccccc2)CC1	x	-0.6	x	13.4	x	x	x	x	x
Cc1cccc(NS(=O)(=O)c2ccc(NC(=O)N3CCCCC3)cc2)c1	0.0	-0.5	23.2	x	i	x	x	x	x
O=C(Cc1ccc(Cl)cc1)Nc1ccc(S(=O)(=O)Nc2ncccn2)cc1	-0.5	x	-92.0*	9.1	i	17.4	97.7*	28.1	98.8*
CC1(c2ccc3c(c2)OCO3)NC(=O)N(CC(=O)Nc2ccc(N3CCOCC3)cc2)C1=O (configuration not stated)	-0.6	1.5	-88.4*	3.7	i	-0.4	87.6*	-6.1	93.7*
O=C(Cc1ccc(Br)cc1)Nc1cccc(Cl)c1	0.2	3.0	-81.6*	x	i	-20.4	87.6*	7.4	87.8*
CN1CCN(S(=O)(=O)c2ccc(Oc3ccc(F)cc3Br)nc2)CC1	-0.2	-11.0	18.6	x	i	x	x	x	x
O=C(N/N=C/c1ccccc1O)c1cc(=O)[nH]c2ccccc12	10.6*	x	24.5	x	i	x	x	x	x
COc1ccc(CC(=O)Nc2ccc(S(=O)(=O)Nc3nccs3)cc2)cc1	0.3	x	u	22.5	i	-2.0	83.8*	3.2	89.0*
C[C@@H]1CN([C@H](C)CO)C(=O)c2cc(NS(=O)(=O)c3ccc(F)cc3)ccc2O[C@@H]1CN(C)S(=O)(=O)c1ccc(F)cc1	x	-9.1	x	7.9	x	x	x	x	x
O=C(C[C@H]1CC[C@H](NC(=O)NC2CCCCC2)[C@H](CO)O1)NCc1ccc(F)cc1	x	-4.7	x	-0.8	x	x	x	x	x
O=C(Cc1ccccc1[N+](=O)[O-])Nc1ccc(S(=O)(=O)N2CCCC2)cc1	-0.3	x	u	-4.3	x	15.4	92.9*	20.8	94.0*
O=C(C1CCCC1)N1[C@H](CO)[C@H](c2ccccc2)C12CN(CCC(F)(F)F)C2	x	-1.4	x	x	x	x	x	x	x
CC1(c2ccc(OC(F)F)cc2)NC(=O)N(CC(=O)Nc2ccc(Cl)cc2F)C1=O (configuration not stated)	0.7	x	-93.9*	48.6	i	5.2	95.6*	-7.0	96.5*
Cc1ccccc1-c1nnc(SCc2ccc(F)cc2)o1	1.1	0.3	-92.0*	23.2	i	24.0	96.8*	69.3	97.3*
CN(C)S(=O)(=O)c1ccc(NC(=O)C2COc3ccccc3O2)cc1 (configuration not stated)	0.4	x	-89.1*	0.9	i	11.7	96.3*	-2.9	98.2*
Cc1cc(Cl)c(S(=O)(=O)N2CCSCC2)cc1OCC(N)=O	0.4	-6.3	16.6	-5.9	i	x	x	x	x
COC(=O)C[C@@H]1CC[C@H]2[C@H](COc3ccc(NC(=O)C4CCOCC4)cc3C(=O)N2C)O1	x	5.4	x	-8.7	x	x	x	x	x
Cc1cc(C)nc(NS(=O)(=O)c2ccc(NC(=O)C3COc4ccccc4O3)cc2)n1 (configuration not stated)	0.2	-6.2	3.1	x	i	x	x	x	x
O=C(Cc1ccc(Br)cc1)Nc1ccc(S(=O)(=O)N2CCCC2)cc1	-0.2	x	-96.1*	-8.9	x	33.3	u	3.2	99.3*
COc1ccc(OC)c(S(=O)(=O)Nc2ccccc2O)c1	-0.1	-11.0	4.1	x	i	x	x	x	x
C[C@H](CO)N1C[C@H](C)[C@H](CN(C)C(=O)CN(C)C)Oc2cc(C#CC(C)(C)O)ccc2S1(=O)=O	x	3.3	x	-5.0	x	x	x	x	x
Cc1ccc(CSc2nnc(-c3cccnc3)o2)cc1	0.4	-22.5	-96.2*	0.1	i	25.9	99.1*	9.0	99.4*
Cc1cccc(-c2noc(CCc3ccccc3)n2)c1	3.1	5.8	-78.0*	13.4	i	17.4	94.1*	-0.2	96.1*
O=C(c1ccccn1)N1CC(=O)N2[C@H](C1)[C@H](c1ccc(C#CC3CCCC3)cc1)[C@@H]2CO	x	-2.2	x	x	x	x	x	x	x
CC1(c2ccc(OC(F)F)cc2)NC(=O)N(CC(=O)Nc2cccc(F)c2)C1=O (configuration not stated)	0.9	x	-93.0*	1.2	i	18.6	95.1*	24.1	96.9*
SMILES	HIF activator	PGC1a acetyl inh	AI-2 QS modul	C2C12 statin	Rce1 inhib	JMH597 growth rt	BB721 lum counter	BB721 growth	JMH597 AI-2 mod
Fc1cccc(-c2cc3nc4c(c(N5CCC6(CC5)OCCO6)n3n2)CCCC4)c1	1.9	x	42.8	1.5	i	x	x	x	x
CC1(C)SC[C@H](C(=O)Nc2cccc(Cl)c2)N1C=O	-0.8	x	-93.3*	-5.3	i	-18.8	98.4*	-34.6	98.8*
O=C(Nc1ccc(Nc2ccccc2)cc1)c1cccc(F)c1	-6.2	x	-77.3*	-34.7	i	13.0	86.0*	0.5	90.1*
O/N=C/Cc1[nH]c2ccccc2c1-c1ccccc1	-8.6	-6.2	-96.3*	43.1	i	28.9	95.3*	-96.6	99.0*
O=C(Nc1ccccc1F)C1CC1c1ccccc1 (configuration not stated)	1.2	x	-83.8*	x	i	2.1	91.7*	-26.7	93.2*
COc1ccc(CNC(=O)Nc2cccc(C)c2)cc1	0.9	-26.1	-91.9*	48.9	i	11.1	97.2*	27.8	97.5*
NS(=O)(=O)c1cccc(NC(=O)CSc2ncnc3ccccc23)c1	-6.2	4.0	-82.0*	13.5	i	5.1	85.4*	7.9	91.7*
CC=Cc1ccc2n(c1=O)C[C@@H]1[C@@H](CO)[C@H](C(=O)NCc3cc(F)cc(F)c3)[C@H]2N1S(C)(=O)=O (mixture of isomers)	x	x	x	1.8	x	x	x	x	x
CN1C[C@@H]2[C@H](c3ccccc31)[C@H](CO)N2C(=O)C1CCCCC1	x	5.6	x	-5.6	x	x	x	x	x
O=C([C@@H]1[C@@H](CO)[C@@H]2Cn3c(cccc3=O)[C@@H]2N1CC1CCCCC1)N1CCOCC1	x	-4.0	x	x	x	x	x	x	x
O=C(NCc1ccccc1)c1cc(-c2cccc(O)c2)on1	2.6	5.2	-82.0*	32.2	i	-15.1	88.1*	-14.1	91.9*
COc1ccc(C2c3c(ncn(CCCO)c3=N)Oc3ccc4ccccc4c32)cc1OC (configuration not stated)	0.4	5.5	5.2	x	i	x	x	x	x
COc1ccc(CC(=O)Nc2ccc(C(N)=O)cc2)cc1	-0.1	-16.4	u	x	i	1.5	85.0*	-6.6	88.8*
O=C(C[C@H]1C[C@@H]2c3cc(NC(=O)CC4CC4)ccc3O[C@@H]2[C@H](CO)O1)NCc1ccncc1	x	5.8	x	-0.2	x	x	x	x	x
